Screens from PubChem.
Tcruzi prolif – blocks T. cruzi growth in NIH3T3 culture | inhibition, % at 8.34 µM | AID 624255 | T. cruzi beta-gal in NIH3T3, GalScreen luminescence, 90 h | 5.9% of 77,000 active;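 active = mean inhibition above about 93%, with at least 55% of replicates each passing it, limit read from the data, passing the limit was not always enough; inconclusive = only one of those two conditions holds; inactive = neither condition holds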
C diff HTS – blocks growth of Clostridium difficile; Clostridium difficile clinical isolate growth, OD600, 24 h; stronger effect = lower value; growth activity, negative = inhibition, % at 16 µg/mL (by protocol); 0.25% of 86,000 active; AID 1259249;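 active = mean growth activity at or below -80% and every replicate also at or below -80%; inconclusive = mean at or below -80% but some replicate above -80%; inactive = mean growth activity above -80%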;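 also: 0% = DMSO wells and -100% = levofloxacin 16 µg/mL wells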
Pf Dd2 inh – inhibitors of Plasmodium falciparum Dd2 growth; P. falciparum Dd2 growth, SYBR Green, 72 h; stronger effect = lower value; activity change, % at 10 µM; 2.3% of 94,000 active; AID 1159554; in the data active = activity change below about -80%; inconclusive = no clear call, values can overlap the other calls
Starred values were filed as active, the others as inactive; ? = inconclusive; / = no result shown. Sampled rows, rich in hits. Any-hit rate of the full collection: about 6.7%.

SMILES	Tcruzi prolif	C diff HTS	Pf Dd2 inh
C[C@@H]1CN([C@H](C)CO)C(=O)c2cc(NC(=O)Nc3ccc4c(c3)OCO4)ccc2O[C@@H](C)CCCCO[C@@H]1CN(C)S(=O)(=O)c1ccc(F)cc1	38	5	-84*
N#C[C@H]1[C@@H](c2ccc(C#CC3CCCC3)cc2)[C@H](CO)N1C(=O)c1cccc(F)c1	/	56	-59
C[C@@H]1CN([C@H](C)CO)C(=O)c2cccc(NC(=O)Nc3ccc4c(c3)OCO4)c2O[C@H]1CN(C)Cc1ccc(-c2ccccc2)cc1	23	-3	-16
C[C@H](CO)N1C[C@H](C)[C@H](CN(C)Cc2ccc(C(=O)Nc3ccccc3N)cc2)Oc2ccc(NS(=O)(=O)c3ccc(F)cc3)cc2CC1=O	79	64	-82*
C[C@@H]1CN([C@@H](C)CO)C(=O)c2cc(NC(=O)NC3CCCCC3)ccc2O[C@@H](C)CCCCO[C@H]1CN(C)CC1CCCCC1	84	/	-85*
COc1ccccc1C#Cc1ccc2c(c1)[C@H]1[C@H](CCN1C(=O)c1ccc(F)cc1)[C@H](CO)N2	91	-97*	12
CCC(=O)N(C)C[C@H]1[C@H](c2ccc(-c3cccnc3)cc2)[C@@H](CO)N1C(C)=O	55	-7	9
CN1CCN(C(=O)c2cc3c(c(-c4cccc(-c5ccc(C#N)cc5)c4)n2)[C@@H](CCO)N([S@](=O)C(C)(C)C)C3)CC1	37	/	22
COc1ccc(CNC(=O)C[C@@H]2C=C[C@@H](NS(=O)(=O)c3cccc(OC)c3)[C@H](CO)O2)cc1	/	2	/
COc1ccc(CN(C)C[C@H]2Oc3c(NC(=O)CCCCCC(=O)Nc4ccccc4N)cccc3C(=O)N([C@H](C)CO)C[C@@H]2C)cc1	/	-7	-85*
CN(C)CCCNC(=O)C[C@H]1CC[C@H]2[C@@H](COc3ccc(NC(=O)c4ccccc4F)cc3C(=O)N2C)O1	21	-1	11
c1ccc(CN2C[C@@H]3N[C@H](C2)C3c2ccc(-c3ccncc3)cc2)cc1 (stereo partly drawn)	/	-5	-84*
CO[C@@H]1CN(C)C(=O)c2cc(NC(=O)Nc3ccc(Cl)cc3)ccc2OC[C@H](C)NC[C@H]1C	-48	0	-7
C[C@H](CO)N1C[C@H](C)[C@@H](CN(C)S(C)(=O)=O)OCc2ccccc2-c2ccccc2C1=O	40	-5	-2
CCCC(=O)Nc1ccc2c(c1)OC[C@@H](C)N(CCc1ccccc1)C[C@H](C)[C@H](OC)CN(C)C2=O	-4	/	/
CCCNC(=O)N1CC2(C1)CN(C(=O)CC1CC1)[C@H](CO)c1[nH]c3cc(OC)ccc3c12	/	2	-13
COc1ccc2c3c(n(C)c2c1)[C@H](CO)NCC31CN(Cc2ccc(F)cc2)C1	/	75	-84*
CCC(=O)N(C)C[C@H]1Oc2cc(C#CCC(C)C)ccc2S(=O)(=O)N([C@H](C)CO)C[C@@H]1C	55	-2	-11
N#C[C@@H]1[C@H](c2ccccc2C2=CCCC2)[C@H](CO)N1C(=O)NC1CCCC1	/	10	-47
C[C@@H]1CN([C@H](C)CO)C(=O)c2cc(NC(=O)Nc3cccc4ccccc34)ccc2O[C@@H](C)CCCCO[C@@H]1CN(C)S(=O)(=O)c1ccc(Cl)cc1	37	8	-85*
COCC(=O)NC[C@@H]1N[C@@H](CO)[C@H]1c1ccc(C2=CCCC2)cc1	-1	7	22
C[C@H]1CN([C@@H](C)CO)C(=O)c2cccc(NC(=O)Nc3ccc4c(c3)OCO4)c2O[C@@H]1CN(C)C(=O)Nc1ccc2c(c1)OCO2	9	-7	19
Fc1ccccc1-c1ccc(C2[C@@H]3CN(Cc4ccccc4)C[C@H]2N3)cc1 (stereo partly drawn)	/	-98*	-32
C[C@@H]1CN([C@@H](C)CO)C(=O)c2cc(NC(=O)Nc3cccc4ccccc34)ccc2O[C@@H](C)CCCCO[C@H]1CN(C)Cc1ccc(C(=O)O)cc1	11	4	45
O=C(c1cccc(F)c1)N1C[C@@H]2[C@H](c3ccccc31)[C@@H](CO)N2C(=O)C1CC1	-7	0	-3
SMILES	Tcruzi prolif	C diff HTS	Pf Dd2 inh
CC(C)C#Cc1cnc2c(c1)C(=O)N([C@H](C)CO)C[C@@H](C)[C@H](CN(C)C(=O)Cc1ccccn1)O2	-70	-3	-51
COc1ccccc1NC(=O)N1CCCCN2[C@H](C1)[C@H](c1ccc(-c3cccc(F)c3)cc1)[C@@H]2CO	90	28	-4
COc1ccc(NC(=O)Nc2ccc3c(c2)C(=O)N([C@H](C)CO)C[C@@H](C)[C@@H](CN(C)Cc2ccc4c(c2)OCO4)OCCCC[C@H](C)O3)cc1	92	12	-72
COc1ccc2c3c(n(C)c2c1)[C@@H](CO)N(Cc1ccccc1)CC31CN(C(=O)Nc2cccc(F)c2)C1	/	6	-50
C[C@@H]1CCCCO[C@@H](CN(C)CC2CCCCC2)[C@H](C)CN([C@H](C)CO)C(=O)c2cc(NC(=O)Nc3ccc4c(c3)OCO4)ccc2O1	79	3	-81*
C[C@@H]1CCCCO[C@@H](CN(C)C(=O)Nc2ccc(C(F)(F)F)cc2)[C@@H](C)CN([C@@H](C)CO)C(=O)c2cc(NC(=O)C3CCCCC3)ccc2O1	/	-2	-92*
Cc1noc(C)c1NC(=O)N(C)C[C@@H]1Oc2ncc(C#CC3CC3)cc2C(=O)N([C@@H](C)CO)C[C@H]1C	53	/	17
COc1ccc(NC(=O)N(C)C[C@H]2OCCCC[C@H](C)Oc3ccc(NC(=O)NC(C)C)cc3C(=O)N([C@@H](C)CO)C[C@H]2C)cc1	-27	-3	-34
Cc1ccc(S(=O)(=O)N(C)C[C@H]2Oc3c(NC(=O)Nc4cccc5ccccc45)cccc3C(=O)N([C@H](C)CO)C[C@H]2C)cc1	/	-3	-40
N#C[C@H]1N[C@H](CO)[C@H]1c1ccc(C#Cc2ccccc2F)cc1	84	-5	-3
CCC(=O)N1C[C@@H](C)[C@H](OC)CN(C)C(=O)c2ccc(NC(=O)C3CCOCC3)cc2OC[C@H]1C	46	2	11
COc1cccc(CN2CC3(CCN(Cc4ccccn4)CC3)c3c([nH]c4cc(OC)ccc34)[C@H]2CO)c1	/	5	-84*
CCCNC(=O)c1cc2c(c(-c3cccc(-c4cccc(OC)c4)c3)n1)[C@@H](CCO)N([S@](=O)C(C)(C)C)C2	71	/	-52
COc1ccc2c3c([nH]c2c1)[C@@H](CO)N(Cc1cccc(Cl)c1)CC31CN(C(C)=O)C1	/	8	-89*
O=C(C[C@H]1C[C@@H]2c3cc(NC(=O)CC4CC4)ccc3O[C@@H]2[C@@H](CO)O1)NCc1ccccc1F	-38	0	-15
COc1ccc2c3c([nH]c2c1)[C@H](CO)N(C)CC31CCN(C(=O)NC(C)C)CC1	/	/	-10
C[C@@H]1CN([C@@H](C)CO)C(=O)CCCn2cc(nn2)CO[C@@H]1CN(C)C(=O)Nc1cccc(F)c1	90	-5	-20
CCS(=O)(=O)N1CCCCN2[C@@H](CO)[C@@H](c3ccc(C#CC(C)(C)O)cc3)[C@@H]2C1	86	8	1
CNC[C@@H]1Oc2ccc(NS(=O)(=O)c3cn(C)cn3)cc2CC(=O)N([C@H](C)CO)C[C@@H]1C	98*	0	6
COc1ccc(NC(=O)Nc2ccc3c(c2)C(=O)N([C@@H](C)CO)C[C@H](C)[C@H](CN(C)S(=O)(=O)c2ccc(OC)cc2)OCCCC[C@@H](C)O3)cc1	43	4	-88*
C[C@@H]1CN([C@@H](C)CO)C(=O)c2cccc(NC(=O)NC3CCCCC3)c2O[C@@H]1CN(C)S(C)(=O)=O	/	1	-1
COCC#Cc1ccc([C@@H]2[C@@H](CO)N3C(=O)CN(C(=O)C4CCOCC4)C[C@H]23)cc1	/	4	25
